According to PubChem BioAssay AID602474 (National Center for Advancing Translational Sciences (NCATS), 2012):
Records with an inconclusive call do not appear. The source made the active and inactive calls. Calls come from the whole dose curve; as a rule, active = well fitted inhibition curve with a large enough effect; inconclusive = small, poorly fitted or top-dose-only effect; inactive = no such curve, though single readings can be large or run the other way.

Biological target: Luciferin 4-monooxygenase (Photinus pyralis) (UniProt P08659)
Assay: FLuc inhibitory activity for the follow-up compounds in a biochemical assay with a commercial detection reagent - BriteliteTM Plus (PerkinElmer)
Conditions: purified FLuc, Britelite Plus luminescence; series mostly up to 38.3 µM
Text: NCGC Assay Overview: Firefly (Photinus pyralis) luciferase is one of the most commonly used transcriptional reporters. It is considered one of the more dynamically responsive reporters - that is, responsive to changes in reporter transcription - as it requires no post-translational modifications and is enzymatically active directly after protein synthesis (Wood, 1998). With no endogenous expression in mammalian cells and without the requirement of external excitation, it offers very little background signal, thus generally providing excellent signal to background for most assays. Previous profiling work to determine the prevalence of compounds that affect FLuc enzymatic activity (PubChem AID 411) identified that ~3% of the MLSMR library (then at ~72K) inhibited FLuc (Auld et al., 2008). […] Of the compounds identified in this profile that inhibited FLuc, 151 compounds were selected for further analysis, in an effort to better understand their mode of inhibiting FLuc. The assay described here was to determine the activity of the compounds in a FLuc assay that used a commercial formulation of detection reagent (BriteliteTM Plus; PerkinElmer).
NCGC Assay Protocol Summary: Reagents: Britelite Plus detection reagent; 50mM Tris acetate, pH 7.5; 10nM P. pyralis luciferase (Sigma #L9506) Control compounds used were two known firefly luciferase inhibitors (3-(5-(3-chlorophenyl)-1,2,4-oxadiazol-3-yl)benzoic acid and 5-(2-fluorophenyl)-3-phenyl-1,2,4-oxadiazole), and DMSO. Assay Summary: Three microliters of buffer containing firefly luciferase (final concentrations: 50mM Tris acetate, 10nM P. pyralis luciferase) are dispensed into each well of a Greiner white, solid-bottom 1536-well format plate using a flying reagent dispenser (FRD). These assay plates were then treated with 23nL of compound or DMSO using a Kalypsys pin tool, which allows for delivery of a 12-point intraplate titration of each compound to the assay plate (quantitative HTS), with final compound concentrations ranging from approximately ~38uM to 0.2nM. Three microliters of 2X Britelite Plus detection reagent was then delivered by FRD to each well. Luciferase activity was then measured using a ViewLux CCD imager (PerkinElmer), with an average exposure time of 2-30 seconds (2X binning, medium/high gain).

Sequence of Luciferin 4-monooxygenase (Photinus pyralis) (P08659 whole entry, looked up): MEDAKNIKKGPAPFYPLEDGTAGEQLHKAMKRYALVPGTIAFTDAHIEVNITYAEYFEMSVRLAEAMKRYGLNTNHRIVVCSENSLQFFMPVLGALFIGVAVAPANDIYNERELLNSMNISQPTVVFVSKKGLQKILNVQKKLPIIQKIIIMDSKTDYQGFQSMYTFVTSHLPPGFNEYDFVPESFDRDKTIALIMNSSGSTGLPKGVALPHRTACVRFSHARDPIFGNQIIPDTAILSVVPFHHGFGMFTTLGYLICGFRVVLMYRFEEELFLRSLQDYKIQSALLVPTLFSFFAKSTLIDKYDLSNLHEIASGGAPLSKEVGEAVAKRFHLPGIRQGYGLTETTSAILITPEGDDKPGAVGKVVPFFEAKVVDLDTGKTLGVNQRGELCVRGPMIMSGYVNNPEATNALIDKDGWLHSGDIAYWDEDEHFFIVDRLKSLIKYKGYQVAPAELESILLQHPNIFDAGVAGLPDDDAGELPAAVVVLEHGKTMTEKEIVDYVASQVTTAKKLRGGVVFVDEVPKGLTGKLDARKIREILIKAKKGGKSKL

Potency, inactive:
O=C(O)c1cccc(NC(=O)c2ccccc2NC(=O)c2ccccc2F)c1, CCOc1ccc2nc(NC(=O)Cc3cccs3)sc2c1, O=C(Nc1ccccc1C(=O)O)c1cccc(C(=O)Nc2ccccc2C(=O)O)c1, O=C(Nc1ccccc1C(=O)Nc1ccccc1C(=O)O)c1ccccc1, O=C(Nc1ccccc1C(=O)O)c1cccc(NC(=O)c2ccc(Br)o2)c1, O=C(Nc1ccccc1C(=O)O)c1ccccc1, O=C(Nc1ccccc1C(=O)O)c1cc(S(=O)(=O)Nc2cccc(F)c2)ccc1Cl, O=C(O)c1cccc(NC(=O)c2cccc(S(=O)(=O)Nc3cccc(F)c3)c2)c1, O=C(Nc1ccccc1C(=O)O)c1cccc(S(=O)(=O)Nc2ccc(Br)cc2)c1, O=C(O)c1ccc(NC(=O)c2ccccc2NC(=O)c2ccccc2Br)cc1, O=C(Cc1ccc(Cl)cc1)Nc1cccc(C(=O)Nc2ccccc2C(=O)O)c1, O=C(O)c1cccc(NC(=O)c2cccc(S(=O)(=O)N3CCc4ccccc43)c2)c1, Cc1ccccc1C(=O)Nc1cccc(C(=O)Nc2ccccc2C(=O)O)c1, COc1ccc(Br)cc1C(=O)Nc1ccc(C(=O)O)cc1, O=C(O)c1ccc(NC(=O)c2cccc(C(=O)Nc3ccc(C(=O)O)cc3)c2)cc1, COc1ccc(C(=O)Nc2cccc(C(=O)O)c2)cc1S(=O)(=O)N1CCCC1, COc1ccccc1C(=O)Nc1ccc(C(=O)Nc2ccccc2C(=O)O)cc1, O=C(Nc1ccccc1C(=O)O)c1cc(S(=O)(=O)NCc2ccccc2)ccc1Cl

Potency, active:
CCOc1ccc2nc(NC(=O)c3ccccn3)sc2c1 0.895 µM, O=C(Nc1ccccc1C(=O)O)c1ccc(NC(=O)C2CC2)cc1 4.49 µM, CCOc1ccc2nc(NC(=O)c3ccccc3)sc2c1 2.52 µM, CCOc1ccc2nc(NC(=O)c3ccoc3C)sc2c1 2 µM, Nc1ccc(-c2nc3cc(N)ccc3s2)cc1 4 µM, Cc1ccc(C(=O)Nc2cccc(C(=O)O)c2)cc1S(=O)(=O)N1CCOCC1 11.3 µM, Nc1cccc(-c2nc3ccc(N)cc3s2)c1 0.798 µM, COc1cc(OC)cc(C(=O)Nc2ccc(-c3nc4ccccc4s3)c(C)c2)c1 0.113 µM, CCOc1ccc(C(=O)Nc2cccc(C(=O)O)c2)cc1Cl 7.11 µM, NC(=O)Cc1ccc2sc(-c3ccccc3)nc2c1 6.34 µM, Nc1ccc(-c2nc3ccc(C(=O)O)cc3s2)cc1 0.634 µM, O=C(O)c1cccc(NC(=O)c2cccc(NC(=O)C3CCCO3)c2)c1 (stereo not given) 11.3 µM, Nc1ccc2nc(-c3ccccc3)sc2c1 0.634 µM, Cc1ccc(C(=O)Nc2ccccc2C(=O)O)cc1S(=O)(=O)N1CCCCCC1 8.95 µM, CN=c1scc(-c2ccccc2F)n1/N=C/c1ccc[nH]1 0.0798 µM, c1ccc2sc(-c3ccc4c(c3)OCO4)nc2c1 1.79 µM, COc1ccc2nc(NC(=O)c3ccc4ncsc4c3)sc2c1 25.2 µM
